This test is described as follows: NCI Yeast Anticancer Drug Screen. Data for the rad18 strain (AID 177). To be noted: S. cerevisiae rad18 mutant growth inhibition, hits give high values. As to the method: Growth inhibition of yeast strains with defined genetic alterations is measured as a screen for potential anti-cancer activity. Selected strains with alterations in DNA damage repair or cell cycle control were exposed to compounds and growth inhibition was measured relative to vehicle treated controls. The strain used in this assay is rad18

Compounds without any hit were thinned out: in the full panel of roughly 79,000, 15% have a hit. Unmarked numbers belong to inactive results. The source made the active and inactive calls. Rule as the data show it: active = growth inhibition above about 70%; inactive = the rest.

For the compound `Cc1nc2c(Br)cc(Br)cc2c(=O)n1-c1ccccc1NC1OCC(O)C(O)C1O` (stereo not given), the growth inhibition reads like this: (at 1.2 µM) 42%; (at 3.7 µM) 41%; (at 11.0 µM) 41%; (at 33.0 µM) 62%; (at 100.0 µM) 97% (active).
As to `CCC(C)NC1=NCC(C)S1` (stereo not given), the growth inhibition is, setting by setting: (at 1.2 µM) -12%; (at 3.7 µM) 0%; (at 11.0 µM) -6%; (at 33.0 µM) -26%; (at 100.0 µM) -32%.
For the compound `CCCCOCn1c(=O)[nH]c(=O)c2cc(Br)ccc21`, the growth inhibition was -19% (at 1.2 µM); -5% (at 3.7 µM); -1% (at 11.0 µM); 9% (at 33.0 µM); 38% (at 100.0 µM).
For `CCOC(=N)c1ccc(O)c(OC)c1`, the growth inhibition by setting is: (at 1.2 µM) -1%; (at 3.7 µM) -3%; (at 11.0 µM) -3%; (at 33.0 µM) 0%; (at 100.0 µM) 14%.
In the case of `C[C](C)(C)[Ge]([O][Ge]([c]1ccccc1)[c]1ccccc1)([O][Ge]([c]1ccccc1)[c]1ccccc1)[C](C)(C)C`, the growth inhibition (at 1.2 µM) was 4%; the growth inhibition (at 3.7 µM) was 20%; the growth inhibition (at 11.0 µM) was 56%; the growth inhibition (at 33.0 µM) was 73% (active); the growth inhibition (at 100.0 µM) was 74% (active).
For the compound `CCOC1(c2cccc([N+](=O)[O-])c2)c2ccccc2Oc2ccccc21`, the growth inhibition by setting is: (at 1.2 µM) -1%; (at 3.7 µM) 1%; (at 11.0 µM) -12%; (at 33.0 µM) -9%; (at 100.0 µM) 12%.
The like results for `COc1ccc(C(=O)Oc2ccccc2Br)cc1` were, in that order, 1%, 2%, 1%, 10% and 53%.
For the compound `C[C@]12CC[C@H](O)CC1=CC[C@@H]1C2CC[C@]2(C)C(=O)NC(=O)CC12` (stereo not given in full), the growth inhibition was -27% (at 1.2 µM); -29% (at 3.7 µM); -23% (at 11.0 µM); 77% (active) (at 33.0 µM); 92% (active) (at 100.0 µM).

Source of the values: PubChem BioAssay (NCI).
